Test results taken from PMC5540273 (PLoS ONE, 2017).

How the values were obtained:
Conditions in all cases: concentration: 1 μM, replicates: in singlicate; n = 1
[1] = system: T1, DCAMKL2
T1 construct: gene DCLK2

[2] = system: T2, DCAMKL3
T2 construct: gene DCLK3

[3] = system: DDR1
[4] = system: DDR2
[5] = system: T3, DLK
T3 construct: gene MAP3K12

[6] = system: T4, DMPK2
T4 construct: gene CDC42BPG

[7] = system: DMPK
[8] = system: T5, DRAK1
T5 construct: gene STK17A

[9] = system: T6, DRAK2
T6 construct: gene STK17B

[10] = system: DYRK1A
[11] = system: DYRK1B
[12] = system: DYRK2
[13] = system: EGFR
[14] = system: EIF2AK1
[15] = system: EPHA1
[16] = system: EPHA2
[17] = system: EPHA3
[18] = system: EPHA4
[19] = system: EPHA5
[20] = system: EPHA6
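Note: KINOMEscan kinase panel screen.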

SMILES | %Inh [1] [%] | %Inh [2] [%] | %Inh [3] [%] | %Inh [4] [%] | %Inh [5] [%] | %Inh [6] [%] | %Inh [7] [%] | %Inh [8] [%] | %Inh [9] [%] | %Inh [10] [%] | %Inh [11] [%] | %Inh [12] [%] | %Inh [13] [%] | %Inh [14] [%] | %Inh [15] [%] | %Inh [16] [%] | %Inh [17] [%] | %Inh [18] [%] | %Inh [19] [%] | %Inh [20] [%]
O=C(Nc1c(F)cccc1F)c1cc(C(=O)c2ccccc2F)c[nH]1 [GSK1326180] | 0 | 36 | 0 | 13 | 14 | 0 | 0 | 10 | 0 | 2 | 17 | 12 | 26 | 0 | 0 | 11 | 0 | 9 | 0 | 2
CN(c1ccc(NC(=O)Nc2cccc(Cl)c2)cc1)c1ccnc(N)n1.Cl [GW830707] | 0 | 4 | 97.7 | 99.3 | 0 | 0 | 4 | 0 | 17 | 0 | 14 | 14 | 10 | 0 | 8 | 18 | 15 | 17 | 33 | 48
O=C(O)C(F)(F)F.O=c1[nH]ccc2nc(N[C@@H]3CCNC3)nc(Nc3ccc4c(c3)S(=O)(=O)CC4)c12 [GSK2181306] | 84 | 98.4 | 0 | 5 | 72 | 45 | 97.5 | 99.5 | 92.1 | 35 | 81 | 52 | 33 | 4 | 12 | 7 | 93.9 | 16 | 0 | 16
Cc1ccccc1CC(=O)N1CCc2cc(-c3cn(C)c4ncnc(N)c34)ccc21 [GSK2603346] | 0 | 0 | 56 | 13 | 4 | 74 | 0 | 0 | 0 | 17 | 4 | 4 | 22 | 90.1 | 13 | 5 | 0 | 0 | 0 | 10
Cc1ccc(O)cc1Nc1ccnc2cc(-c3ccc(CN4CCCCC4)o3)ccc12 [GW557777] | 10 | 0 | 98.1 | 94.5 | 0 | 7 | 0 | 10 | 0 | 0 | 0 | 2 | 46 | 0 | 99.7 | 94.5 | 94.9 | 96.2 | 99.8 | 90
Fc1cc(Cl)ccc1Nc1ccnc2cc(-c3ccc(CN4CCOCC4)o3)ccc12 [GW560109] | 0 | 0 | 97.9 | 60 | 28 | 0 | 16 | 0 | 0 | 11 | 7 | 13 | 71 | 10 | 94.5 | 34 | 32 | 41 | 0 | 65
Nc1cccc(-c2ccc3c(N)n[nH]c3c2)c1 [GSK2193613] | 0 | 0 | 0 | 0 | 43 | 0 | 33 | 95.1 | 0 | 24 | 0 | 74 | 0 | 0 | 9 | 5 | 15 | 0 | 0 | 3
Cc1ccc(O)cc1Nc1ccnc2ccc(C(C)(C)C)cc12 [GW856805] | 18 | 0 | 40 | 60 | 0 | 5 | 3 | 12 | 0 | 0 | 19 | 19 | 37 | 44 | 99 | 92.9 | 71 | 91.3 | 99.3 | 79
Cc1ccc(NC(=O)c2ccnc(N3CCCCC3)c2)cc1-c1ccc(C(=O)NCC2CC2)cc1 [GW775610] | 0 | 4 | 99 | 93.6 | 5 | 0 | 0 | 0 | 0 | 40 | 29 | 2 | 26 | 0 | 0 | 5 | 6 | 0 | 31 | 0
CNc1nccc(-c2ccc3c(N)n[nH]c3c2)n1 [GSK2206003] | 1 | 72 | 0 | 29 | 34 | 0 | 0 | 99.2 | 83 | 98.8 | 99.1 | 90 | 25 | 0 | 11 | 0 | 12 | 7 | 0 | 0
CC(C)NCC(Cc1ccccc1)NC(=O)c1cc(Br)c(-c2ccnc3[nH]ccc23)s1.Cl.Cl (stereo not shown) [GSK1383281] | 0 | 54 | 0 | 13 | 24 | 50 | 32 | 0 | 4 | 17 | 29 | 33 | 26 | 0 | 6 | 0 | 8 | 0 | 0 | 0
COc1ccc(NC(=O)c2ccoc2)cc1-c1ccc(C(=O)NCC2CC2)cc1 [GW810437] | 17 | 12 | 0 | 50 | 0 | 0 | 1 | 6 | 7 | 0 | 8 | 21 | 0 | 0 | 0 | 0 | 15 | 0 | 0 | 0
CN(c1ccc2c(c1)nc(NCc1ccccc1)n2C)c1ccnc(Nc2ccc(CS(C)(=O)=O)cc2)n1.Cl [GW811603] | 0 | 99.4 | 99.5 | 100 | 14 | 0 | 9 | 0 | 0 | 5 | 0 | 0 | 0 | 0 | 0 | 13 | 27 | 0 | 10 | 0
Cc1cc(-c2ccnc(Nc3cccc(C#N)c3)n2)cc(C)c1O [GSK1440913] | 10 | 61 | 0 | 23 | 46 | 22 | 0 | 96.8 | 45 | 46 | 51 | 61 | 38 | 0 | 27 | 24 | 4 | 13 | 0 | 13
CS(=O)(=O)c1cccc(CNc2nc(Nc3ccc4c(c3)CCC(=O)N4)ncc2C(F)(F)F)c1 | 0 | 99.4 | 0 | 2 | 13 | 0 | 0 | 95.6 | 98.3 | 85 | 61 | 0 | 0 | 0 | 1 | 0 | 0 | 0 | 0 | 0
O=C(Nc1n[nH]c2cc(-c3cccs3)ccc12)C1CC1 [SB-731284] | 3 | 0 | 10 | 23 | 26 | 0 | 0 | 14 | 12 | 15 | 0 | 34 | 4 | 7 | 0 | 0 | 13 | 0 | 0 | 0
CN(C)CCOc1ccc(-c2cc(-c3ccc(Cl)c(O)c3)c(-c3ccncc3)[nH]2)cc1.Cl.Cl [SB-684387] | 0 | 10 | 56 | 38 | 14 | 41 | 29 | 20 | 0 | 0 | 30 | 18 | 38 | 31 | 51 | 16 | 19 | 10 | 0 | 32
COc1cc(Nc2nccc(N3CCC(NS(=O)(=O)c4ccc(NC(C)=O)cc4)CC3)n2)cc(OC)c1OC [GSK1379825] | 1 | 0 | 0 | 14 | 76 | 83 | 0 | 0 | 0 | 25 | 8 | 10 | 11 | 7 | 54 | 46 | 0 | 28 | 0 | 37
Nc1ncc(-c2cn[nH]c2)c2scc(-c3ccc4c(c3)CCN4C(=O)Cc3ccccc3)c12 [GSK2593067] | 5 | 0 | 98.4 | 22 | 18 | 90.3 | 0 | 0 | 0 | 20 | 0 | 7 | 25 | 48 | 26 | 0 | 0 | 0 | 0 | 12
CN(c1ccc(NC(=O)N2CCN(CCCN3CCOCC3)CC2)cc1)c1ccnc(Nc2ccc(CS(C)(=O)=O)cc2)n1.Cl [GW830899] | 0 | 5 | 36 | 54 | 24 | 0 | 0 | 0 | 13 | 0 | 0 | 0 | 48 | 0 | 48 | 22 | 0 | 4 | 0 | 0
